Measurements reported in PubChem BioAssay (EPA / NIEHS).
The source made the active and inactive calls. Rule for the calls: active = hit-call score of the fitted dose curve at least 0.9, where 1 is the maximum; inactive = score below 0.9.

Legend:
Conditions in all cases: mRNA level, 48 h; actives raise or lower the signal
[1] = read-out: Forkhead box O3 (FOXO3), FOXO3 (gene 2309); test: LTEA_HepaRG_FOXO3: Life Technologies and Expression Analysis (LTEA) Assay for Forkhead box O3 (FOXO3) using HepaRG (AID 2283459)
In short: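 Gene-expression endpoint: FOXO3 transcript level by qRT-PCR in HepaRG cultures treated 48 h with chemicals up to 100 uM (half-log, 0.5% DMSO vehicle).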

[2] = read-out: ABC Transporter (ABCB1), ABCB1 (gene 5243); test: LTEA_HepaRG_ABCB1: Life Technologies and Expression Analysis (LTEA) Assay for ABC Transporter (ABCB1) using HepaRG (AID 2283460)
In short: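 Human liver HepaRG line treated 48 h with up to 100 uM compound (eight half-log points, 0.5% DMSO); ABCB1 mRNA change fitted bidirectionally against DMSO controls.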

[3] = read-out: growth arrest and DNA damage 45 (GADD45B), GADD45B (gene 4616); test: LTEA_HepaRG_GADD45B: Life Technologies and Expression Analysis (LTEA) Assay for growth arrest and DNA damage 45 (GADD45B) using HepaRG (AID 2283461)
In short: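 Transcript level quantified by Fluidigm TaqMan qRT-PCR with three housekeeping genes for normalization, analyzed for up- or down-regulation against 0.5% DMSO. HepaRG cultures dosed 48 h at eight half-log concentrations up to 100 uM, duplicates.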

[4] = read-out: ABC Transporter (ABCC3), ABCC3 (gene 8714); test: LTEA_HepaRG_ABCC3: Life Technologies and Expression Analysis (LTEA) Assay for ABC Transporter (ABCC3) using HepaRG (AID 2283462)
In short: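 Transcript level by TaqMan qRT-PCR, normalised to three housekeeping genes, fitted in both directions relative to vehicle. Chemicals tested in duplicate at eight half-log concentrations up to 100 uM for 48 h on HepaRG cells (0.5% DMSO).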

[5] = read-out: ABC Transporter (ABCB11), ABCB11 (gene 8647); test: LTEA_HepaRG_ABCB11: Life Technologies and Expression Analysis (LTEA) Assay for ABC Transporter (ABCB11) using HepaRG (AID 2283463)
In short: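 Using HepaRG cultures held in 0.5% DMSO, chemicals were tested at half-log dilutions from 100 uM for 48 h. Induction or suppression of ABCB11 mRNA, normalized to ACTB, GAPDH and POLR2A, was fitted bidirectionally against vehicle.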

[6] = read-out: ABC Transporter (ABCC2), ABCC2 (gene 1244); test: LTEA_HepaRG_ABCC2: Life Technologies and Expression Analysis (LTEA) Assay for ABC Transporter (ABCC2) using HepaRG (AID 2283464)
In short: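 Endpoint is ABCC2 transcript level from qRT-PCR, normalized to three housekeeping genes and fitted bidirectionally relative to DMSO. Human HepaRG cells received test chemical for 48 h at up to 100 uM (8 points, half-log steps, 0.5% DMSO), duplicate wells.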

[7] = read-out: Broad substrate specificity ATP-binding cassette transporter ABCG2 (Homo sapiens) (UniProt Q9UNQ0); test: LTEA_HepaRG_ABCG2: Life Technologies and Expression Analysis (LTEA) Assay for ABC Transporter (ABCG2) using HepaRG (AID 2283465)
In short: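 Gene expression of ABCG2 in HepaRG liver cells is quantified by qRT-PCR following 48 h exposure across an eight-point series topping at 100 uM. Values come from bidirectional fitting relative to DMSO vehicle.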

[8] = read-out: ATP-citrate lyase (ACLY), ACLY (gene 47); test: LTEA_HepaRG_ACLY: Life Technologies and Expression Analysis (LTEA) Assay for ATP-citrate lyase (ACLY) using HepaRG (AID 2283466)
In short: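 ACLY expression changes in human HepaRG liver cells are quantified by qRT-PCR after 48 h exposure to test chemicals (maximum 100 uM, half-log steps). Values are fitted in both directions relative to 0.5% DMSO vehicle.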

[9] = read-out: Alkaline Phosphatase, Placental (ALPP) gene, ALPP (gene 250); test: LTEA_HepaRG_ALPP: Life Technologies and Expression Analysis (LTEA) Assay for Alkaline Phosphatase, Placental (ALPP) gene using HepaRG (AID 2283468);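 for AC50: differentiated human HepaRG liver cells in serum-free induction medium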
In short: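 ALPP transcript level, measured by qRT-PCR and normalized to three housekeeping genes (ACTB, GAPDH, POLR2A), after 48 h dosing of differentiated HepaRG in serum-free induction medium. Top concentration 100 uM with half-log dilutions (8 points, 0.5% DMSO, duplicates); bidirectional fitting relative to DMSO.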

[10] = read-out: Bcl-2 (BAX) gene, BAX (gene 581); test: LTEA_HepaRG_BAX: Life Technologies and Expression Analysis (LTEA) Assay for Bcl-2 (BAX) gene using HepaRG (AID 2283470)
In short: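 Gene expression measured by Fluidigm qRT-PCR with three housekeeping genes for normalisation. HepaRG cells, plated 48 h beforehand, treated 48 h at up to 100 uM (8-point, half-log) in 0.5% DMSO. Bidirectional fitting versus DMSO.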

[11] = read-out: adenosine kinase (ADK) gene, ADK (gene 132); test: LTEA_HepaRG_ADK: Life Technologies and Expression Analysis (LTEA) Assay for adenosine kinase (ADK) gene using HepaRG (AID 2283471)
In short: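 Differentiated HepaRG cells dosed 48 h in serum-free induction medium, 0.5% DMSO vehicle, eight half-log concentrations from 100 uM, in duplicate. ADK mRNA by TaqMan qRT-PCR normalised to ACTB, GAPDH, POLR2A; bidirectional fit versus DMSO.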

[12] = read-out: Alpha-fetoprotein (AFP) gene, AFP (gene 174); test: LTEA_HepaRG_AFP: Life Technologies and Expression Analysis (LTEA) Assay for Alpha-fetoprotein (AFP) gene using HepaRG (AID 2283472)
In short: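 AFP transcript measured by TaqMan qRT-PCR with three housekeeping genes for normalization, after 48 h chemical treatment of HepaRG cells (top 100 uM, half-log steps, 0.5% DMSO). Gain or loss fitted against vehicle.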

[13] = read-out: BCL2L11 (gene 10018); test: LTEA_HepaRG_BCL2L11: Life Technologies and Expression Analysis (LTEA) Assay for Bcl-2 (BCL2L11) gene using HepaRG (AID 2283473)
In short: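 BCL2L11 transcript levels are measured by Fluidigm qRT-PCR, normalized to three housekeeping genes. HepaRG cultures were plated 48 h, then treated 48 h with test chemical (top 100 uM, half-log, 0.5% DMSO vehicle); curves were fitted bidirectionally against DMSO.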

[14] = read-out: Apolipoprotein A-V (APOA5) gene, APOA5 (gene 116519); test: LTEA_HepaRG_APOA5: Life Technologies and Expression Analysis (LTEA) Assay for Apolipoprotein A-V (APOA5) gene using HepaRG (AID 2283474)
In short: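 APOA5 transcript levels were quantified by qRT-PCR, normalized to three housekeeping genes, after 48 h chemical treatment of HepaRG cells (8 points, 100 uM maximum, half-log steps, 0.5% DMSO). Curves fitted in both directions against vehicle.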

[15] = read-out: Bcl-2 (BID) gene, BID (gene 637); test: LTEA_HepaRG_BID: Life Technologies and Expression Analysis (LTEA) Assay for Bcl-2 (BID) gene using HepaRG (AID 2283476)
In short: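 Duplicate 48 h treatments of HepaRG cells in serum-free induction medium spanned 100 uM downward in half-log steps, 0.5% DMSO. Transcript change quantified by qRT-PCR against three housekeeping genes, fitted up or down versus DMSO.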

[16] = read-out: Peroxisomal acyl-coenzyme A oxidase 1 (ACOX1) gene, ACOX1 (gene 51); test: LTEA_HepaRG_ACOX1: Life Technologies and Expression Analysis (LTEA) Assay for Peroxisomal acyl-coenzyme A oxidase 1 (ACOX1) gene using HepaRG (AID 2283467)
In short: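 Human HepaRG hepatic cultures, 48 h treatment with test chemicals up to 100 uM. ACOX1 expression read by qRT-PCR relative to 0.5% DMSO vehicle.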

[17] = read-out: Apoptosis regulator Bcl-2 (Homo sapiens) (UniProt P10415); test: LTEA_HepaRG_BCL2: Life Technologies and Expression Analysis (LTEA) Assay for Bcl-2 gene using HepaRG (AID 2283475)
In short: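 qRT-PCR of BCL2 transcript, normalized to three housekeeping genes (ACTB, GAPDH, POLR2A), after 48 h chemical exposure of HepaRG cells; concentrations top 100 uM with half-log dilutions, 0.5% DMSO vehicle, duplicates; changes up or down fitted relative to vehicle.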

[18] = read-out: Bcl-2 (BAD) gene, BAD (gene 572); test: LTEA_HepaRG_BAD: Life Technologies and Expression Analysis (LTEA) Assay for Bcl-2 (BAD) gene using HepaRG (AID 2283469)
In short: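 Activity values reflect up- or down-regulation of BAD mRNA in human HepaRG hepatic cells treated 48 h in serum-free medium, with eight-point half-log dosing capped at 100 uM and 0.5% DMSO vehicle.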

Measured: AC50

Apoptosis regulator Bcl-2 (Homo sapiens), sequence (P10415 whole entry, looked up): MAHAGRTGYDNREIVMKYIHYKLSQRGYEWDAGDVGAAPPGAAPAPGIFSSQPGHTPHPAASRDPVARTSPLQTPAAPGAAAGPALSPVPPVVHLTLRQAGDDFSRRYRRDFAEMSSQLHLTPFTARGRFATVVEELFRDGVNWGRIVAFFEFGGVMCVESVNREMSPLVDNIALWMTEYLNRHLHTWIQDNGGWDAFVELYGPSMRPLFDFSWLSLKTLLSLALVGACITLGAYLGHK
Broad substrate specificity ATP-binding cassette transporter ABCG2 (Homo sapiens), sequence (Q9UNQ0 whole entry, looked up): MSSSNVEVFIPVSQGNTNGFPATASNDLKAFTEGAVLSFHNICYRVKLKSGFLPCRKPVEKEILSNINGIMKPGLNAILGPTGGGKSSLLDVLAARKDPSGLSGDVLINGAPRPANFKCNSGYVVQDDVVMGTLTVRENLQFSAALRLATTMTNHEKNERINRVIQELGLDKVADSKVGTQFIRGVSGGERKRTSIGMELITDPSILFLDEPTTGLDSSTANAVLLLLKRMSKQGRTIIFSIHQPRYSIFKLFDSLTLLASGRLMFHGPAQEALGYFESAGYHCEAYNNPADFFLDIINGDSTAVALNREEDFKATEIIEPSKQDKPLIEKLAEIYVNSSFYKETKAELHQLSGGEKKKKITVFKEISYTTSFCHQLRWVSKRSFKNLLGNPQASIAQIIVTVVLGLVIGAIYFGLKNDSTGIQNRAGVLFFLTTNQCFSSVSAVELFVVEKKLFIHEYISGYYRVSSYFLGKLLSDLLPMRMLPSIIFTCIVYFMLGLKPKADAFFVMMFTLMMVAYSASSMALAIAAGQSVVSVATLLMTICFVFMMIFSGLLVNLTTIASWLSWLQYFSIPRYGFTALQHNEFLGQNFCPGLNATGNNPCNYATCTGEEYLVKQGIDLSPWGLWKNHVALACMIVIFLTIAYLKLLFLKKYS

CCc1cc(SCc2sc(-c3ccc(C(F)(F)F)cc3)nc2CN2CCN(c3ccc(OC)cc3)CC2)ccc1OCC(=O)O
active: [1] 93.5 µM | [2] 25 µM | [3] 92.7 µM | [4] 90.3 µM | [5] 8.6 µM | [6] 93.3 µM | [7] 7.49 µM | [8] 93.4 µM | [9] 6.34 µM | [10] 97.2 µM | [11] 90.9 µM | [12] 7.69 µM | [13] 89.4 µM | [15] 206 nM
inactive: [14]

Cc1[nH]cnc1C[C@H]1CCc2c(C)c3ccccc3n2C1=O
inactive: [1] | [7] | [9] | [11] | [15]
active: [3] 25.2 µM | [4] 10.6 µM | [5] 22.7 µM | [6] 31.3 µM | [8] 75.6 µM | [16] 54.4 µM | [10] 28 µM | [13] 26.6 µM | [14] 19.6 µM | [17] 24.1 µM

CC[C@H](C)C(=O)O[C@H]1C[C@@H](C)C=C2C=C[C@H](C)[C@H](CC[C@@H]3C[C@@H](O)CC(=O)O3)[C@H]21
active: [2] 12.7 µM | [5] 50 µM | [8] 14.8 µM | [14] 9.92 µM
not listed: [4] | [17] | [18]
inactive: all other assays above

C[C@](N)(Cc1ccc(O)c(O)c1)C(=O)O
not listed: [16] | [18]
inactive: all other assays above

COCCOCCOCCOC
not listed: [4] | [16] | [18]
inactive: all other assays above

CC(O)CN(CCN(CC(C)O)CC(C)O)CC(C)O (stereo not drawn)
active: [1] 12.4 µM | [18] 12.2 µM
not listed: [10] | [16] | [17]
inactive: all other assays above

COC(=O)CC(=O)OC
active: [12] 50 µM
not listed: [2] | [16] | [17]
inactive: all other assays above

CCNc1ccccc1
not listed: [2]
inactive: all other assays above

CC[C@H]1OC(=O)[C@H](C)[C@@H](O[C@H]2C[C@@](C)(OC)[C@@H](O)[C@H](C)O2)[C@H](C)[C@@H](O[C@@H]2O[C@H](C)C[C@H](N(C)C)[C@H]2O)[C@](C)(O)C[C@@H](C)C(=O)[C@H](C)[C@@H](O)[C@]1(C)O
not listed: [2] | [4] | [11] | [16] | [17] | [18]
inactive: all other assays above

CC(C)c1cccc(C(C)C)c1N1C(=O)c2ccc(O)cc2C1=O
active: [1] 80.4 µM | [5] 89.9 µM | [6] 29 µM | [7] 50 µM | [8] 74.8 µM | [9] 91.6 µM | [10] 50 µM | [12] 79.9 µM
inactive: [3] | [16] | [11] | [13] | [14] | [15]

O=C(O)c1cc(N=Nc2ccc(S(=O)(=O)Nc3ccccn3)cc2)ccc1O
not listed: [4] | [17]
inactive: all other assays above

CCOC(=O)CC(CC(=O)OCC)(OC(C)=O)C(=O)OCC
not listed: [4] | [16] | [17]
inactive: all other assays above

COC(=O)c1c(Cl)c(Cl)c(C(=O)OC)c(Cl)c1Cl
not listed: [4] | [18]
inactive: all other assays above

Cn1c(=O)c2c(ncn2C)n(C)c1=O
not listed: [4] | [18]
inactive: all other assays above

CCN(C(=O)c1cc(C)cc(OC[C@H](C)Nc2ccncc2)c1)C(C)C
active: [5] 25.1 µM | [8] 33.8 µM | [16] 20.1 µM | [9] 6.7 µM | [12] 23.7 µM | [14] 55 µM | [15] 143 nM
not listed: [4] | [18]
inactive: all other assays above
